# What was measured:
# Format in all cases: functional
# Plasmodium falciparum [1] = assay: GSK_TCMDC: Inhibition of Plasmodium falciparum 3D7 in whole red blood cells, using parasite LDH activity as an index of growth. Test compounds present at 2uM
# Plasmodium falciparum [2] = assay: GSK_TCMDC: Inhibition of Plasmodium falciparum Dd2 in whole red blood cells, using parasite LDH activity as an index of growth. Test compounds present at 2uM
# HepG2 = assay: GSK_TCMDC: Percent inhibition of human HepG2 cell line. Test compounds present at 10uM.
Structure (SMILES),Inhibition (Plasmodium falciparum [1]) [%],Inhibition (Plasmodium falciparum [2]) [%],Inhibition (HepG2) [%]
Cc1[nH]c(C)c(-c2ccc(-c3ccc(F)cc3)nc2)c(=O)c1Br,97,96,15
COc1ccc(CNC2Cc3ccccc3C2)cc1-c1ccc(OC)c(S(=O)(=O)NCCN2CCCC2)c1.O=C(O)C(F)(F)F,100,97,31
Cn1cc(CN2CCC(OC(c3ccccc3)c3ccc(Cl)cc3)CC2)cn1 (configuration not stated),94,61,39
COc1ccc2ncc(C)c(CCN3CCC(NCc4ccc5c(n4)NC(=O)CS5)CC3)c2c1.Cl,100,53,14
N#Cc1cccc(NC(=O)Nc2cccc(OC3CCN(Cc4ccccc4)CC3)c2)c1.O=C(O)C(F)(F)F,100,48,5
COc1ccccc1-n1c(SCC(=O)c2ccc3c(c2)CC(=O)N3C)nnc1-c1cccs1,95,55,7
COc1ccc2cc(-c3nc(-c4c(Cl)cccc4Cl)[nH]c3-c3ccnc(NCCC4CCCN4C)c3)ccc2c1.O=C(O)C(F)(F)F (configuration not stated),100,82,11
COc1cc(NC(=O)/C=C/c2ccccc2OC(F)(F)F)cc(OCCN2CCN(CCN3CCOCC3)CC2)c1.O=C(O)C(=O)O,98,25,20
CC(=O)Nc1ccc2[nH]cc(C3CCN(CCC4CCN(C(=O)/C=C/c5ccc(Cl)c(Cl)c5)CC4)CC3)c2n1,100,80,16
O=C(Nc1cccc2ccccc12)N1CCC(NS(=O)(=O)c2cccc(C(F)(F)F)c2)CC1,95,1,0
COC(=O)c1cccc(CNCc2cccc(-c3cccc(-c4nc5cc(F)ccc5[nH]4)c3)c2)c1.O=C(O)C(F)(F)F,100,52,27
COc1ccc(N2CCN(CCCC/C=C/c3ccc(NC(=O)c4cc(Cl)cc(Cl)c4)cc3)CC2)c(OC)c1,99,39,20
CCC(C)(C)c1ccc(S(=O)(=O)Nc2ccc(Cl)c(OCCN3CCCCC3)c2)cc1,88,93,100
CCN1CCN(c2cc(C)c3cc(NC(=O)c4ccc(N(CC)CC)cc4)ccc3n2)CC1,95,41,38

# — ChEMBL document CHEMBL1157539, “Thousands of chemical starting points for antimalarial lead identification” (Nature, 2010)
